From PubChem BioAssay (NCATS) come the findings set out here.

Several values for one entry are separate records, joined by “and”; a condition that tells them apart may be missing. Equal values may be shown once. Results filed as inconclusive are left out. A number with no mark means an inactive call. Activity calls are given as the source filed them. Calls follow the shape of the dose curve; as a rule, active = well fitted curve in the direction sought with a large enough effect; inconclusive = small, poorly fitted or top-dose-only effect, or another doubt; inactive = no such curve, though single readings can be large; an effect the other way counts as inactive or inconclusive.

Assay [1] addresses Cytochrome P450 3A7 (Homo sapiens) (UniProt P24462). Kind of assay: Cytochrome P450 family 3 subfamily A member 7 (CYP3A7) small molecule antagonists: luciferase biochemical qHTS assay (AID 1963596). Also: % is scaled to controls: 0 for no effect and ±100 for the full control effect; nearly all actives have a fitted effect of over 40% in size. The method in brief: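 Enzyme-substrate mix + cpd (DMSO), 10 min RT; + NADPH regen system, 1 h RT; + luciferin detection reagent, 20 min RT; luminescence read. Proluciferin substrate, P450-Glo format, 1536-well qHTS.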

The nature of assay [2]: Viability qHTS for spleen associated tyrosine kinase inhibitor (SYKi) naive MV4-11 cells (AID 1963823). Also: nearly all actives have a fitted effect of over 40% in size. Also: potency is read from the fitted curve at half-maximal effect. In outline:
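qHTS, SYK inhibitor-naive MV4-11; 500 cells/well; 72 hr compound exposure, 37 C; CellTiter-Glo added, 10 min RT; luminescence read.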

Assay [3] can be described thus: Viability qHTS for spleen associated tyrosine kinase inhibitor (SYKi) drug resistant MV4-11 cells (AID 1963824). Also: nearly all actives have a fitted effect of over 35% in size. Also: potency is read from the fitted curve at half-maximal effect. The method in brief: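 CellTiter-Glo luminescence, read 10 min after reagent addition, reports viability after a 72 hr compound exposure. Cells are an MV4-11 line made resistant to SYK inhibition, seeded at 500 per well onto compound-containing plates.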

The nature of assay [4]: Cellular viability qHTS for adrenocortical cancer (ACC) cell line SW-13 (AID 1963989). Also: nearly all actives have a fitted effect of over 65% in size. Also: potency is read from the fitted curve at half-maximal effect.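 As to activity (max response): cells grown in serum-free medium with ITS supplement; % is scaled to controls: 0 for no effect and ±100 for the full control effect.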 The conditions noted are these: SW-13 ACC cells viability, CellTiter-Glo, 48 h; activity (max response): active compounds read low. In outline: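 48 h treatment, SW-13 in ITS/DMEM serum-free; doses up to 46 uM; readout CellTiter-Glo luminescence; curve fit four-parameter logistic.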
The nature of assay [5]: Cellular viability qHTS for adrenocortical cancer (ACC) cell line NCI-H295R (AID 1963990). Also: nearly all actives have a fitted effect of over 60% in size. Also: potency is read from the fitted curve at half-maximal effect. In outline:
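Compound titrations (up to 46 uM final) are applied to NCI-H295R cultures for 48 h at 37C. Viable cell number is estimated by CellTiter-Glo signal, normalised to DMSO and doxorubicin controls.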

Cytochrome P450 3A7 (Homo sapiens), sequence (P24462 whole entry, looked up): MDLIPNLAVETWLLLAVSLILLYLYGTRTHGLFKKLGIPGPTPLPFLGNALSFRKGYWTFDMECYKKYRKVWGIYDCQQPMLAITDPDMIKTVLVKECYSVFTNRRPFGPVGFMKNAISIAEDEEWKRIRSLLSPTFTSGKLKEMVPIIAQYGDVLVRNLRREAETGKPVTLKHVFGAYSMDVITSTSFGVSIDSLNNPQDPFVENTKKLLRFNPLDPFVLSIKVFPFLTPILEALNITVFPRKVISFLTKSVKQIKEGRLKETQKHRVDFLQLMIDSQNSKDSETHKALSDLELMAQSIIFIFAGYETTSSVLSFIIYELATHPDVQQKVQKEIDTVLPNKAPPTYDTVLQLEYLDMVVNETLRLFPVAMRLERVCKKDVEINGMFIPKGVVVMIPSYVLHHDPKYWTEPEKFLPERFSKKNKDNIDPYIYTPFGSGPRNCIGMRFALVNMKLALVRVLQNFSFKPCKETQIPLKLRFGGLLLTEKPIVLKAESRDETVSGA

For the compound `C[C@@]12C(=O)OC(=O)[C@]1(C)C1CCC2O1`, the Potency entry in assay [1] was “inactive”. Besides, the Potency in assay [2] is 2.66 µM (active); in assay [3], 2.99 µM (active); in assay [4] it was 7.31 µM (active); in assay [5], 2.31 µM (active).

Turning to `CN1C(=O)CC(C)(c2ccccc2)C1=O` (stereo not given), the Potency entry in assay [1], in assay [2], in assay [3] and in assay [5] was “inactive” each time. The activity (max response) in assay [4] is -10.7%.

On to `Cc1ccc(C(=O)c2ccc(CC(=O)O)n2C)cc1`, for which the Potency entry in assay [1], in assay [2], in assay [3] and in assay [5] was “inactive” throughout. Moreover, the activity (max response) in assay [4] is 4.18%.

Consider `CC[C@H](C)[C@H](N)C(=O)O`, for which the Potency result in assay [1], in assay [2], in assay [3] and in assay [5] was “inactive” throughout. In addition, in assay [4], the activity (max response) is 4.01%.

As for `O=S(=O)(O)c1ccc(O)cc1`, the Potency entry in assay [1], in assay [2], in assay [3] and in assay [5] was “inactive” throughout. Besides, the activity (max response) in assay [4] was 11.9%.

`COc1nccnc1NS(=O)(=O)c1ccc(N)cc1`: the Potency result in assay [1], in assay [2], in assay [3] and in assay [5] was “inactive” each time. For the same compound, the activity (max response) in assay [4] is 1.63%.

As to `Cc1cc(NC(=O)C2=C(O)c3ccccc3S(=O)(=O)N2C)no1`, the Potency result in assay [1], in assay [2], in assay [3] and in assay [5] was “inactive” each time. For the same compound, the activity (max response) in assay [4] was -0.835%.

On to `O=C1NCC2(CCN(CCc3ccccc3)CC2)O1`, for which the Potency entry in assay [1], in assay [2], in assay [3] and in assay [5] was “inactive” each time. Besides, the activity (max response) in assay [4] is 4.78%.

For the compound `CC(C)NC[C@@H](O)COc1ccc(CC(N)=O)cc1`, the Potency result in assay [1], in assay [2], in assay [3] and in assay [5] was “inactive” each time. In addition, in assay [4], the activity (max response) is 7.4%.

For `CC1(C)OC(=O)Nc2ccc(Br)cc21`, the Potency entry in assay [1], in assay [2], in assay [3] and in assay [5] was “inactive” throughout. Also, in assay [4], the activity (max response) is 14.6%.

As for `C=CCNC(N)=S`, the Potency entry in assay [1], in assay [2], in assay [3] and in assay [5] was “inactive” throughout. Besides, the activity (max response) in assay [4] was 13%.

Regarding `OC[C@@H](O)[C@H](O)[C@H](O)[C@@H](O)CO`, the Potency result in assay [1] and in assay [5] was “inactive” each time. The results for the Potency in assay [2] and in assay [3] were 5.96 µM (active) and 3.35 µM (active), respectively. Moreover, the activity (max response) in assay [4] was 1.26% and 9.11%.
